Test in all cases: qHTS profiling for inhibitors of Plasmodium falciparum proliferation (AID 504749); note: nearly all actives have a fitted effect of over 60% in size
What all share (conditions): P. falciparum in erythrocytes, SYBR Green DNA, 72 h; series mostly up to 28.7 µM

For one test, the system named is CP252. The method in brief: (§1)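 P. falciparum-infected erythrocytes (0.3% parasitemia, 2.5% hematocrit) incubated with compound 72 h at 37 C, 5% CO2. Parasite DNA detected by SYBR Green after lysis, overnight at room temperature; normalised to 0.29 uM artemisinin and DMSO.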
The subject of the next test is CP256. A digest of the protocol:
as §1

A further test deals with CP260. The method in brief:
as §1

The next test relates to CP262. The method in brief: as §1
Another test relates to CP265. A digest of the protocol:
as §1

Another test relates to CP266. A digest of the protocol:
as §1

Another test deals with CP268. A digest of the protocol:
as §1

In the next test the test system is CP269. The method in brief:
as §1

In another test the test system is CP286. The method in brief:
as §1

Another test concerns CP291. The method in brief: as §1
For the next test, the system named is CP297. The method in brief:
as §1

A further test has as its system CP305. A digest of the protocol: as §1
For a further test, the system named is CP315. The method in brief: as §1
The subject of a further test is CP325. A digest of the protocol:
as §1

In another test the test system is CP329. A digest of the protocol:
as §1

A further test deals with CP335. A digest of the protocol: as §1
A further test has as its system DFO2036. A digest of the protocol:
as §1

Another test has as its system DIV14. The method in brief:
as §1

Another test deals with DIV17. The method in brief:
as §1

The subject of a further test is DIV30. The method in brief: as §1

Records with an inconclusive call do not appear. The source made the active and inactive calls. Calls come from the whole dose curve; as a rule, active = well fitted inhibition curve with a large enough effect; inconclusive = small, poorly fitted or top-dose-only effect; inactive = flat fitted curve, though single readings scatter.

The values that follow come from PubChem BioAssay (NCATS).
Potency is the fitted concentration of half-maximal effect.

Consider `NC/C=C/C(=O)O`, for which the Potency entry in the test on CP252, with CP256, in the test with CP260, with CP262, in the test on CP265 and in the test with CP266 was “inactive” throughout. Further, the Potency result in the test with CP268, with CP269, in the test with CP286, in the test with CP291, with CP297 and in the test with CP305 was “inactive” each time. In addition, the Potency entry with CP315, with CP325, in the test on CP329, with CP335, with DFO2036 and in the test on DIV14 was “inactive” in each case. Also, the Potency result with DIV17 and with DIV30 was “inactive” each time.

With `C[C@H](CS)C(=O)N1CCC[C@H]1C(=O)O`, the Potency result in the test with CP252, in the test on CP256, in the test on CP260, in the test with CP262, in the test with CP265 and in the test on CP266 was “inactive” in each case. For the same compound, the Potency entry in the test on CP268, with CP269, with CP286, in the test with CP291, in the test on CP297 and in the test with CP305 was “inactive” each time. Moreover, the Potency result with CP315, in the test on CP325, with CP329, in the test with CP335, with DFO2036 and in the test with DIV14 was “inactive” in each case. The Potency result in the test with DIV17 and in the test on DIV30 was “inactive” in each case.

With `FC(F)(F)c1ccccc1-n1ccnc1`, the Potency entry in the test on CP252, in the test on CP256, in the test on CP260, with CP262, with CP265 and in the test on CP266 was “inactive” each time. Further, the Potency entry in the test on CP268, with CP269, in the test with CP286, with CP291, in the test with CP297 and with CP305 was “inactive” in each case. In addition, the Potency entry in the test with CP315, in the test with CP325, in the test on CP329, with CP335, in the test on DFO2036 and in the test with DIV14 was “inactive” in each case. Moreover, the Potency entry in the test on DIV17 and with DIV30 was “inactive” throughout.

On to `CCCCCN(CCCCC)C(=O)C(CCC(=O)O)NC(=O)c1ccc(Cl)c(Cl)c1` (stereo not given), for which the Potency entry in the test on CP252, with CP256, in the test with CP260, in the test on CP262, in the test on CP265 and in the test with CP266 was “inactive” each time. For the same compound, the Potency entry in the test on CP268, with CP269, in the test on CP286, with CP291, in the test on CP297 and in the test with CP305 was “inactive” throughout. Moreover, the Potency entry in the test with CP315, in the test on CP325, in the test on CP329, in the test with CP335, with DFO2036 and in the test on DIV14 was “inactive” throughout. Moreover, the Potency entry in the test on DIV17 and in the test with DIV30 was “inactive” throughout.

For `Nc1ncn([C@@H]2O[C@H](CO)[C@@H](O)[C@H]2O)c(=O)n1`, the Potency result in the test with CP252, with CP256, in the test on CP260, in the test on CP262, with CP265 and in the test on CP266 was “inactive” throughout. Besides, the Potency entry in the test on CP268, in the test on CP269, in the test on CP286, with CP291, in the test with CP297 and in the test with CP305 was “inactive” in each case. Moreover, the Potency entry with CP315, in the test on CP325, in the test on CP329, with CP335, with DFO2036 and with DIV14 was “inactive” throughout. The Potency entry with DIV17 and in the test on DIV30 was “inactive” each time.

As to `CCN(Cc1ccncc1)C(=O)C(CO)c1ccccc1` (stereo not given), the Potency result in the test on CP252, with CP256, with CP260, in the test on CP262, in the test on CP265 and with CP266 was “inactive” throughout. For the same compound, the Potency result with CP268, in the test on CP269, with CP286, in the test with CP291, with CP297 and with CP305 was “inactive” each time. Moreover, the Potency result with CP315, with CP325, with CP329, in the test on CP335, with DFO2036 and with DIV14 was “inactive” throughout. Besides, the Potency result in the test on DIV17 and with DIV30 was “inactive” throughout.

On to `NC(=O)c1cn(Cc2c(F)cccc2F)nn1`, for which the Potency result in the test on CP252, in the test with CP256, in the test with CP260, in the test on CP262, in the test on CP265 and in the test with CP266 was “inactive” throughout. For the same compound, the Potency result in the test with CP268, in the test with CP269, in the test on CP286, in the test on CP291, in the test on CP297 and with CP305 was “inactive” each time. Further, the Potency result in the test with CP315, in the test on CP325, with CP329, in the test on CP335, with DFO2036 and in the test on DIV14 was “inactive” each time. Also, the Potency result in the test with DIV17 and in the test with DIV30 was “inactive” throughout.

Turning to `CN=C(NC#N)NCCSCc1nc[nH]c1C`, the Potency result with CP252, in the test on CP256, in the test on CP260, in the test with CP262, in the test on CP265 and in the test on CP266 was “inactive” throughout. The Potency entry in the test on CP268, in the test with CP269, in the test with CP286, with CP291, in the test with CP297 and in the test on CP305 was “inactive” in each case. For the same compound, the Potency result in the test with CP315, in the test on CP325, with CP329, in the test with CP335, with DFO2036 and in the test on DIV14 was “inactive” each time. Further, the Potency result in the test with DIV17 and with DIV30 was “inactive” each time.

As for `NC(=O)c1ncn([C@@H]2O[C@H](CO)[C@@H](O)[C@H]2O)c1O`, the Potency result with CP252, in the test with CP256, in the test on CP260, in the test with CP262, in the test on CP265 and with CP266 was “inactive” each time. Moreover, the Potency result in the test with CP268, with CP269, in the test with CP286, in the test on CP291, with CP297 and in the test with CP305 was “inactive” in each case. The Potency entry in the test on CP315, in the test with CP325, in the test on CP329, with CP335, with DFO2036 and with DIV14 was “inactive” in each case. Moreover, the Potency result in the test with DIV17 and in the test with DIV30 was “inactive” in each case.

`O=C(O)CCCCCCCC(=O)O`: the Potency entry in the test with CP252, with CP256, in the test with CP260, in the test on CP262, in the test with CP265 and with CP266 was “inactive” throughout. Also, the Potency result in the test with CP268, in the test on CP269, with CP286, in the test with CP291, with CP297 and in the test with CP305 was “inactive” each time. Further, the Potency entry in the test on CP315, in the test on CP325, in the test with CP329, with CP335, in the test on DFO2036 and with DIV14 was “inactive” each time. Further, the Potency result in the test on DIV17 and in the test with DIV30 was “inactive” in each case.

Turning to `O=C(CCNNC(=O)c1ccncc1)NCc1ccccc1`, the Potency entry in the test with CP252, with CP256, in the test on CP260, with CP262, in the test with CP265 and in the test on CP266 was “inactive” each time. Also, the Potency result in the test with CP268, in the test with CP269, in the test on CP286, in the test on CP291, in the test with CP297 and in the test with CP305 was “inactive” throughout. The Potency entry in the test with CP315, with CP325, in the test on CP329, with CP335, in the test with DFO2036 and with DIV14 was “inactive” throughout. In addition, the Potency entry in the test with DIV17 and in the test with DIV30 was “inactive” each time.

For the compound `CCCCNC(=O)NS(=O)(=O)c1ccc(C)cc1`, the Potency result in the test on CP252, in the test on CP256, in the test on CP260, with CP262, in the test with CP265 and in the test with CP266 was “inactive” throughout. Also, the Potency entry with CP268, in the test on CP269, with CP286, in the test with CP291, with CP297 and with CP305 was “inactive” throughout. The Potency entry in the test on CP315, in the test with CP325, in the test on CP329, in the test with CP335, in the test on DFO2036 and in the test with DIV14 was “inactive” throughout. Besides, the Potency entry in the test with DIV17 and in the test with DIV30 was “inactive” each time.

For `Cc1nc2ccccn2c(=O)c1CCN1CCC(C(=O)c2ccc(F)cc2)CC1`, the Potency entry in the test with CP252, with CP256, in the test with CP260, in the test with CP262, with CP265 and in the test with CP266 was “inactive” throughout. In addition, the Potency entry in the test on CP268, in the test on CP269, with CP297, with CP305, in the test with CP315 and in the test with CP325 was “inactive” throughout. Moreover, the Potency result in the test with CP329 and in the test on DFO2036 was “inactive” in each case. In the test on DIV14, the Potency was 6.75 µM (active).
